Data taken from article PMC10668032, “Altered binding affinity of SIX1-Q177R correlates with enhanced WNT5A and WNT pathway effector expression in Wilms tumor”.
The full ranking holds about 33,000 sequences; the median of “e-score” is about -0.053, and the highest 2% start at about 0.38. The full list was thinned out, with the highest values kept by preference.

Target: T1, SIX1 homeodomain (reference allele) (human, UniProt Q15475 108-198)
T1 sequence: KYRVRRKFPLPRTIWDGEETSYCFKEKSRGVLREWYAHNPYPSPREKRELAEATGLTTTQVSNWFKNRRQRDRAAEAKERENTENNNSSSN
Experiment: universal protein binding microarray; Universal all-10-mer PBM (8x60K, AMADID 030236), 300 nM GST-tagged protein, Alexa Fluor 488 anti-GST; buffer, salt, pH and temperature not stated (as in Berger); high values mean tight binding
Conditions: protein: ivt; tags: N-terminal GST; dsDNA, one strand shown
Procedure, shortened: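 Binding of GST-tagged homeodomains is given as 8-mer E-scores from the Universal PBM Analysis Suite. The proteins were produced by in vitro transcription/translation, quantified by anti-GST western blot against a recombinant GST standard curve, and applied in duplicate at 300 nM final concentration to universal 'all 10-mer' protein binding microarrays (8×60K format).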

Point of comparison: AGGTATGA, binding signal 0.242 ± 0.0289 E-score. Against it:
- ATCGCTCG — within error, 0.199 ± 0.0182 E-score
- CGGATTGC — within error, 0.23 ± 0.0242 E-score
- ACACCGAC — within error, 0.256 ± 0.0314 E-score
- GATCAAGA — within error, 0.191 ± 0.0318 E-score
- CCAAGATC — within error, 0.22 ± 0.0354 E-score
- ACCCAATA — lower, 0.158 ± 0.0255 E-score
- GCCCCTCC — within error, 0.158 ± 0.185 E-score
- AGGATACT — higher, 0.364 ± 0.0424 E-score
- TGGATACA — higher, 0.351 ± 0.0427 E-score
- GGAATACC — higher, 0.295 ± 0.024 E-score
- AGGATACA — higher, 0.337 ± 0.0073 E-score
- GGGATAAC — higher, 0.303 ± 0.0153 E-score
- AGGATACC — higher, 0.457 ± 0.00534 E-score
- GGGATACA — higher, 0.383 ± 0.0303 E-score
- GGGATACC — higher, 0.455 ± 0.0274 E-score
- TCTATACA — within error, 0.243 ± 0.0131 E-score
- CGCCGATA — higher, 0.376 ± 0.0145 E-score
- TACTCGCA — lower, 0.154 ± 0.0249 E-score
- CTATATAG — lower, 0.182 ± 0.0165 E-score
- ATGTGGTA — lower, 0.151 ± 0.00476 E-score
- ACCATCTA — within error, 0.159 ± 0.0813 E-score
- CCCGGGTA — within error, 0.228 ± 0.0421 E-score
- ATACAAGA — within error, 0.239 ± 0.0188 E-score
- TACATCCA — lower, 0.156 ± 0.0562 E-score
- ATTGGATA — within error, 0.297 ± 0.05 E-score
- TATATGGA — within error, 0.207 ± 0.0193 E-score
- GGTATGTA — within error, 0.2127 ± 0.00178 E-score
- GATATTGC — within error, 0.323 ± 0.0993 E-score
- GATATGGC — higher, 0.418 ± 0.0102 E-score
- GATATGGA — higher, 0.423 ± 0.00533 E-score
- GATATGAC — higher, 0.357 ± 0.048 E-score
- GATATGTA — higher, 0.383 ± 0.0265 E-score
- AATATGGA — lower, 0.158 ± 0.0544 E-score
- CCTATGTA — lower, 0.156 ± 0.0122 E-score
- AAAAGTAT — within error, 0.204 ± 0.154 E-score
- AGGGTGAT — higher, 0.366 ± 0.00952 E-score
- ATACTTTA — within error, 0.261 ± 0.0614 E-score
- GATAGGTA — higher, 0.325 ± 0.00657 E-score
- GATCAAAA — within error, 0.234 ± 0.0678 E-score
- AGGGGCGG — within error, 0.174 ± 0.127 E-score
- ATCTTCTA — within error, 0.227 ± 0.0812 E-score
- ATATCATA — higher, 0.442 ± 0.0274 E-score
- ATATCTTA — higher, 0.345 ± 0.0615 E-score
- ATCTCATG — lower, 0.197 ± 0.0118 E-score
- AGATCATG — higher, 0.295 ± 0.0208 E-score
- GCATCATA — within error, 0.183 ± 0.0507 E-score
- AGATCATC — higher, 0.344 ± 0.0462 E-score
- ATATCATG — higher, 0.458 ± 0.0133 E-score
- GTATCTTA — within error, 0.312 ± 0.0466 E-score
- CTATCATA — higher, 0.341 ± 0.0419 E-score
- GTATCATA — higher, 0.471 ± 0.013 E-score
- CTATCATC — higher, 0.34 ± 0.0172 E-score
- ATATCATC — higher, 0.46 ± 0.0219 E-score
- CAGCTATC — within error, 0.25 ± 0.0918 E-score
- ATCATCCA — within error, 0.275 ± 0.0117 E-score
- ATCACAGC — higher, 0.2757 ± 0.00158 E-score
- AGTTAATC — within error, 0.182 ± 0.0377 E-score
- AGTAGTAT — higher, 0.349 ± 0.0523 E-score
- CGGCTCGA — within error, 0.15 ± 0.146 E-score
- GAAGATAA — within error, 0.154 ± 0.0705 E-score
- CCGGGAGA — within error, 0.177 ± 0.081 E-score
- TACCAATA — within error, 0.204 ± 0.0104 E-score
- ACTATCCG — higher, 0.35 ± 0.00425 E-score
- AGTATCCA — higher, 0.391 ± 0.00372 E-score
- ATTATCCA — lower, 0.176 ± 0.0268 E-score
- ACTATCCA — within error, 0.241 ± 0.0211 E-score
- GCTATCCA — within error, 0.204 ± 0.0406 E-score
- AGTATCCG — higher, 0.396 ± 0.0105 E-score
- CCTATCCG — higher, 0.316 ± 0.0172 E-score
- GGTATCCA — higher, 0.464 ± 0.0172 E-score
- GGTATTCA — higher, 0.3 ± 0.0073 E-score
- ATTATAGC — within error, 0.176 ± 0.0442 E-score
- CGATCTTA — within error, 0.197 ± 0.0344 E-score
- CCGATCCG — higher, 0.428 ± 0.0349 E-score
- ACGATCCA — within error, 0.284 ± 0.0277 E-score
- CCGATCCA — within error, 0.29 ± 0.0686 E-score
- ACGATCCT — higher, 0.347 ± 0.0269 E-score
- CCGATCGG — higher, 0.319 ± 0.0282 E-score
- ACGATCCG — higher, 0.425 ± 0.0168 E-score
- ATCACCAC — within error, 0.262 ± 0.0152 E-score
- GATCGGAC — within error, 0.248 ± 0.0437 E-score
- ACACCTCC — higher, 0.347 ± 0.0177 E-score
- ATCGGCTG — lower, 0.167 ± 0.0425 E-score
- ATCTGCCC — lower, 0.182 ± 0.0131 E-score
- AGGTATCA — higher, 0.487 ± 0.00797 E-score
- AGGTATCC — higher, 0.461 ± 0.0111 E-score
- CGGTATGA — within error, 0.225 ± 0.00643 E-score
- AGGTATAT — higher, 0.357 ± 0.03 E-score
- CGCTATCC — higher, 0.339 ± 0.0225 E-score
- TGGTATAA — within error, 0.287 ± 0.0507 E-score
- CGGTATTC — higher, 0.319 ± 0.00856 E-score
- ACCTATCC — within error, 0.262 ± 0.0365 E-score
- CGGTATCC — higher, 0.451 ± 0.0218 E-score
- AGTTATCC — higher, 0.295 ± 0.00593 E-score
- CGGTATCA — higher, 0.4855 ± 0.000332 E-score
- GATATTTA — within error, 0.157 ± 0.127 E-score
- ATACGACG — lower, 0.191 ± 0.00652 E-score
- CCCCTCTC — within error, 0.161 ± 0.0741 E-score
- AAAGGGAT — within error, 0.253 ± 0.0943 E-score
- CAGGATAG — higher, 0.315 ± 0.00491 E-score
- AGCAGTAT — higher, 0.313 ± 0.00754 E-score
- ATAACACC — within error, 0.301 ± 0.039 E-score
- ATCCGTCG — within error, 0.239 ± 0.00454 E-score
- ACGCTATC — within error, 0.296 ± 0.0306 E-score
- ATCCAACA — within error, 0.293 ± 0.0336 E-score
- GGTGGATA — higher, 0.362 E-score
- AGCTATCG — within error, 0.284 ± 0.0882 E-score
- AGGTATCG — higher, 0.4779 ± 0.00118 E-score
- GGGTATGA — within error, 0.27 ± 0.0161 E-score
- AGGTATGG — lower, 0.177 ± 0.0177 E-score
- GGTTATCA — within error, 0.21 ± 0.00931 E-score
- GGGTATCA — higher, 0.4971 ± 0.0012 E-score
- GACACACC — within error, 0.165 ± 0.101 E-score
- ATACTTGG — lower, 0.199 ± 0.00946 E-score
- AAACGATC — within error, 0.216 ± 0.065 E-score
- ATAGAGGA — lower, 0.153 ± 0.03 E-score
- ATCCGCTA — within error, 0.243 ± 0.0351 E-score
- CTCCGATA — higher, 0.314 ± 0.00415 E-score
- ATCCGCTC — higher, 0.377 ± 0.0055 E-score
- ATCCGATC — higher, 0.43 ± 0.0245 E-score
- ATCCGATA — higher, 0.466 ± 0.00646 E-score
- CTCCGATC — within error, 0.185 ± 0.0542 E-score
- ATCCGCTG — higher, 0.305 ± 0.0121 E-score
- ATCCGATG — within error, 0.253 ± 0.0575 E-score
- GTCCGATA — higher, 0.331 ± 0.0437 E-score
- ATAGTGAT — higher, 0.32 ± 0.0209 E-score
- GTGTCCGA — within error, 0.217 ± 0.0111 E-score
- CAGATTAA — within error, 0.217 ± 0.0579 E-score
- GCTTAATA — within error, 0.169 ± 0.0471 E-score
- GTATTGTA — within error, 0.272 ± 0.0188 E-score
- ATCTATCG — within error, 0.23 ± 0.0219 E-score
- ATCCATTC — within error, 0.287 ± 0.0196 E-score
- TACTGCAA — lower, 0.163 ± 0.0382 E-score
- GATACATA — higher, 0.398 ± 0.0255 E-score
- TATACATA — within error, 0.246 ± 0.0104 E-score
- CATACAGA — within error, 0.196 ± 0.0391 E-score
- AATACATC — within error, 0.204 ± 0.0447 E-score
- GATACAGC — higher, 0.395 ± 0.00544 E-score
- GATACACA — higher, 0.3539 ± 0.00325 E-score
- AATACATA — the same, 0.242 ± 0.0372 E-score
- GATACAGA — within error, 0.268 ± 0.0783 E-score
- GATACAAC — higher, 0.305 ± 0.0152 E-score
- CATACACC — within error, 0.256 ± 0.0714 E-score
- GATACATC — higher, 0.4297 ± 0.000849 E-score
- GATACACC — higher, 0.469 ± 0.00523 E-score
- AGTGAGCC — within error, 0.225 ± 0.0456 E-score
- ATCACATG — within error, 0.269 ± 0.0277 E-score
- ATCATCTC — higher, 0.371 ± 0.00868 E-score
- ATTGGGGG — lower, 0.152 ± 0.0367 E-score
- GATCAGTA — higher, 0.347 ± 0.00373 E-score
- ATACGCTG — within error, 0.268 ± 0.0386 E-score
- AACACCGA — within error, 0.228 ± 0.0289 E-score
- GACACCAC — higher, 0.439 ± 0.0198 E-score
- GACACCGC — higher, 0.398 ± 0.0204 E-score
- CACACCGC — within error, 0.164 ± 0.108 E-score
- GACACCTA — higher, 0.3565 ± 0.0024 E-score
- AACACCAC — within error, 0.255 ± 0.026 E-score
- GACACCGA — higher, 0.383 ± 0.0167 E-score
- TACACCGA — higher, 0.361 ± 0.0113 E-score
- CACACCTC — within error, 0.267 ± 0.0486 E-score
- GACACCTC — higher, 0.3967 ± 0.00186 E-score
- CACACCAC — within error, 0.206 ± 0.0597 E-score
- AACACCGC — within error, 0.293 ± 0.041 E-score
- ATATGGAC — lower, 0.173 ± 0.0129 E-score
- ATCCTTTC — within error, 0.212 ± 0.0474 E-score
- CAGGATGA — within error, 0.183 ± 0.0851 E-score
- ATCCCTCC — higher, 0.329 ± 0.0164 E-score
- ACGCATAT — within error, 0.233 ± 0.00465 E-score
- GATCTAGA — within error, 0.252 ± 0.0586 E-score
- CAGAGATA — within error, 0.27 ± 0.0194 E-score
- CGTCTCAA — within error, 0.286 ± 0.0622 E-score
